High-throughput results as filed in PubChem BioAssay.
HT1080NT lethal: qHTS for induction of synthetic lethality in tumor cells producing 2HG: qHTS for the HT-1080-NT fibrosarcoma cell line; HT-1080-NT fibrosarcoma viability, CellTiter-Glo ATP luminescence, 48 h; Potency, µM (doses to about 46.1 µM), most hits filed as cytotoxic; actives 1.6% (n = 360,000); AID 686970, 2013;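 also: NT is the 2HG producing partner of a matched IDH1 knockdown line; nearly all actives have a fitted effect of over 55% in size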
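Toxicity toward the 2HG-producing NT line was scored as %Activity, normalised to DMSO and no-cell wells, from CellTiter-Glo luminescence after 48 hours' treatment.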
KB-3-1 cytotox: qHTS assay for MDR1-selective chemotherapeutics: Primary screen using the parental adenocarcinoma cell KB-3-1; KB-3-1 viability, CellTiter-Glo ATP luminescence, 72 h; actives 1.4% (n = 400,000); Potency, µM (series often up to 46.1 µM), most hits filed as cytotoxic; also: nearly all actives have a fitted effect of over 60% in size
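Screening of KB-3-1 cells (DMEM, 10% FBS, phenol-red free) ran from lowest to highest compound concentration; after 72 h at 37 °C viability was read luminescently and curves fitted.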
DT40 TDP1 no CPT: qHTS for Inhibitors of human tyrosyl-DNA phosphodiesterase 1 (TDP1): qHTS in cells in absence of CPT | Potency, µM (series often up to 46.2 µM), most hits filed as inhibitors | actives 15% (n = 420,000) | DT40 Tdp1-/- hTDP1 cells, no CPT, ATP luminescence, 48 h; also: nearly all actives have a fitted effect of over 55% in size
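Stably hTDP1-transfected Tdp1-null chicken DT40 cells were treated with library compounds minus camptothecin and grown for at least 48 hr at 37 °C, after which cellular ATP was quantified by luminescence.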
DT40 TDP1 CPT: qHTS for Inhibitors of human tyrosyl-DNA phosphodiesterase 1 (TDP1): qHTS in cells in presence of CPT. chicken DT40 Tdp1-/-;hTDP1 cells + 20 nM CPT, ATP luminescence, 48 h. Potency, µM (highest dose often 46.2 µM), actives largely listed as inhibitors. actives 12% (n = 420,000); also: nearly all actives have a fitted effect of over 55% in size
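Chicken DT40 Tdp1-/- cells stably complemented with human TDP1 were seeded at 400 cells/well in medium containing 20 nM camptothecin, exposed to pin-transferred compounds, and grown at 37 °C for at least 48 hr. Viability was read as ATP luminescence.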
HT1080 IDH1KD tx: qHTS for induction of synthetic lethality in tumor cells producing 2HG: qHTS for the HT-1080-IDH1KD cell line. HT-1080 IDH1 knockdown viability, ATP luminescence, 48 h. Potency, µM (titrated, usually from 46.1 µM), usual class: cytotoxic. actives 2% (n = 360,000). AID 686971, 2013
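Knockdown cells (IDH1KD HT-1080) received compounds 2 h after plating at 750 cells/well and were kept 48 h at 37 °C in 5% FBS RPMI. A CellTiter-Glo luminescence read gave % activity for curve fitting.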
KB-V1 cytotox: qHTS assay for MDR1-selective chemotherapeutics: Primary screen using the drug-selected MDR subline cells KB-V1 | KB-V1 MDR cells viability, CellTiter-Glo, 72 h | Potency, µM (titrated, usually from 46.1 µM), most hits filed as cytotoxic | actives 3.4% (n = 400,000) | AID 1347076, 2019; also: nearly all actives have a fitted effect of over 60% in size
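Drug-selected KB-V1 cells, grown in DMEM lacking phenol red with 10% FBS, receive compound titrations; after three days at 37 degrees C, surviving cell ATP is quantified by CellTiter-Glo luminescence and responses normalized and curve-fitted.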
Large screens that a line does not name were inactive. Only some compounds are listed: those with a hit (about 19% of all), similar ones and a draw of the others. Calls follow the shape of the dose curve; as a rule, active = well fitted curve in the direction sought with a large enough effect; inconclusive = small, poorly fitted or top-dose-only effect, or another doubt; inactive = no such curve, though single readings can be large; an effect the other way counts as inactive or inconclusive.

Cc1ccc2nc(C3CCCN(C(=S)Nc4ccccc4C)C3)[nH]c2c1 (centres undefined)	DT40 TDP1 no CPT 20.6µM, DT40 TDP1 CPT inconclusive
Cc1ccc(-c2cc(C(=O)N3CCN(C4CCS(=O)(=O)C4)CC3)c3ccccc3n2)cc1 (centres undefined)	DT40 TDP1 no CPT inconclusive, DT40 TDP1 CPT 13µM, KB-V1 cytotox inconclusive
Cc1nc2ccc(S(=O)(=O)NC(CC(C)C)C(=O)NCc3ccc(Cl)cc3)cc2s1 (centres undefined)	DT40 TDP1 CPT inconclusive (no result: HT1080NT lethal, HT1080 IDH1KD tx)
COCCCNC(=O)c1cc(Nc2ccc(OC)cc2OC)nc2ccccc12	DT40 TDP1 no CPT inconclusive, DT40 TDP1 CPT inconclusive
Cc1ccc(/C=C2\SC(=S)N(CCC(=O)N3CCOCC3)C2=O)cc1	KB-3-1 cytotox 12µM, DT40 TDP1 no CPT 18µM, DT40 TDP1 CPT 16µM, KB-V1 cytotox inconclusive
COc1cc(C=C2CCC/C(=C\c3ccc(O)c(OC)c3)C2=O)ccc1O	DT40 TDP1 no CPT 7.5µM, DT40 TDP1 CPT 3.3µM (no result: HT1080NT lethal, KB-3-1 cytotox, HT1080 IDH1KD tx, KB-V1 cytotox)
Cc1ccc(O)c(-c2ccnc3cc(-c4ccc(Cl)cc4)nn23)c1	DT40 TDP1 no CPT inconclusive (no result: HT1080NT lethal, HT1080 IDH1KD tx)
Cc1c(C(=O)NCc2ccc(OC(C)C)cc2)sc2ncnc(N(C)C3CCCCC3)c12	DT40 TDP1 no CPT inconclusive, DT40 TDP1 CPT inconclusive (no result: HT1080NT lethal, HT1080 IDH1KD tx)
COc1ccc(N2C(=O)N(Cc3ccc(C)cc3)c3ccccc3S2(=O)=O)cc1	DT40 TDP1 no CPT inconclusive, DT40 TDP1 CPT inconclusive
CCN(CC)c1ccc(C(=O)NNC(=O)CCNC(=O)c2ccccc2)cc1	none
CCCCn1nnnc1NCc1cccnc1	DT40 TDP1 no CPT 13µM, DT40 TDP1 CPT 8.2µM
C[C@@H](NC(=O)[C@@H]1CCCN1C(=O)OC(C)(C)C)c1ccccc1	KB-V1 cytotox inconclusive
CN(C)Cc1ccccc1-c1cncnc1Nc1ccc(F)cc1	none (no result: HT1080NT lethal, KB-3-1 cytotox, HT1080 IDH1KD tx, KB-V1 cytotox)
COc1cc(/C=C(\C#N)c2nc3ccccc3[nH]2)cc(OC)c1O	DT40 TDP1 no CPT 13µM, DT40 TDP1 CPT 16.4µM, KB-V1 cytotox inconclusive
N#C/C(=C\c1cc([N+](=O)[O-])c(N2CCOCC2)cc1N1CCOCC1)c1nc2ccccc2[nH]1	DT40 TDP1 no CPT 23.1µM, DT40 TDP1 CPT inconclusive, KB-V1 cytotox inconclusive
O=C(NCC1CCCCC1)c1ccc2nc([C@@H]3O[C@H](CO)[C@@H](O)[C@H]3O)[nH]c2c1	HT1080NT lethal inconclusive, HT1080 IDH1KD tx inconclusive
O=C(Nc1ccccc1)OCCN1CCN(Cc2ccccc2)CCC1=O	none
O=C(Cc1cccs1)Nn1c(Cc2cccs2)nc2ccccc2c1=O	KB-V1 cytotox 21µM
CCOC(=O)c1c(-c2ccc(C)cc2)csc1NC(=O)CCN1CC(C)OC(C)C1 (centres undefined)	KB-3-1 cytotox inconclusive, DT40 TDP1 no CPT 25.9µM, DT40 TDP1 CPT inconclusive, HT1080 IDH1KD tx inconclusive, KB-V1 cytotox inconclusive
COc1ccccc1C1CN(Cc2cccc(OCCO)c2)Cc2ccccc2O1 (centres undefined)	DT40 TDP1 no CPT inconclusive (no result: HT1080NT lethal, KB-3-1 cytotox, HT1080 IDH1KD tx, KB-V1 cytotox)
CC(=O)Oc1ccc(/C=c2\sc3ncnn3c2=O)cc1	DT40 TDP1 no CPT inconclusive, DT40 TDP1 CPT 21µM
COC(=O)CSc1ncc2c(n1)-c1ccccc1N(Cc1ccccc1C)S2(=O)=O	none (no result: HT1080NT lethal, HT1080 IDH1KD tx)
